Experimental data as given in PubChem BioAssay AID1159580 (chemical genetic matrix, 2015).
Values joined by “and” are separate entries in the source; they are usually repeats but may differ in a detail not shown here. Equal entries are not always repeated. The whole screen tested about 5,500 compounds, of which about 2,000 (36%) were called active. Another 18% or so got no clear call; they are omitted. No stated cut-off is given here; in the data, active means normalized growth mostly below about 0.91 (no sharp cut-off); inconclusive means no clear call, values can overlap the other calls; inactive means mostly above about 0.92. The list shows a part of the results.

Assay: chemical genetic growth profiling, strain panel (AID 1159580);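 further: tested at 20 µM; growth read once vehicle control cultures reached saturation at 30 °C; 1 = growth at the plate median or of vehicle wells; lower values mean less growth of the strain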
Details: S. cerevisiae deletion strains, growth OD

Measured: normalized growth

NCCCNCCSP(=O)(O)O
inactive: locus YAL013W, strain DEP1, hits give low values 0.988 and 1.01 | locus YAL021C, strain ccr4, hits give low values 0.985 | locus YAL026C, strain drs2, hits give low values 0.976 | locus YAL030W, strain snc1, hits give low values 0.968 | locus YAL040C, strain CLN3, hits give low values 1 | locus YBL061C, strain skt5, hits give low values 0.97 | locus YBR009C, strain hhf1, hits give low values 0.988 | locus YBR021W, strain FUR4, hits give low values 0.967 | locus YBR023C, strain chs3, hits give low values 0.976 | locus YBR171W, strain sec66, hits give low values 0.96 | locus YBR229C, strain ROT2, hits give low values 1 | locus YBR231C, strain swc5, hits give low values 0.975 | locus YBR279W, strain paf1, hits give low values 0.995 | locus YCL011C, strain gbp2, hits give low values 0.957 | locus YCL016C, strain dcc1, hits give low values 0.982 | locus YCL029C, strain bik1, hits give low values 0.988 | locus YCL061C, strain MRC1, hits give low values 0.983 | locus YCL069W, strain vba3, hits give low values 0.994 | locus YCR088W, strain abp1, hits give low values 0.982 | locus YDL005C, strain med2, hits give low values 0.969 | locus YDL035C, strain GPR1, hits give low values 0.994 | locus YDL040C, strain nat1, hits give low values 0.987 | locus YDL074C, strain BRE1, hits give low values 0.993 | locus YDL101C, strain DUN1, hits give low values 0.984 | locus YDL134C, strain PPH21, hits give low values 0.994 | locus YDL185W, strain tfp1, hits give low values 0.944 | locus YDL192W, strain arf1, hits give low values 0.986 | locus YDR001C, strain nth1, hits give low values 0.977 | locus YDR069C, strain doa4, hits give low values 0.968 | locus YDR101C, strain arx1, hits give low values 1 | locus YDR137W, strain rgp1, hits give low values 0.968 | locus YDR150W, strain NUM1, hits give low values 0.949 | locus YDR159W, strain sac3, hits give low values 0.98 | locus YDR162C, strain NBP2, hits give low values 0.992 | locus YDR195W, strain ref2 0.989 | locus YDR297W, strain sur2, hits give low values 0.983 | locus YDR318W, strain mcm21, hits give low values 0.986 | locus YDR334W, strain swr1, hits give low values 0.933 | locus YDR335W, strain msn5, hits give low values 0.981 | locus YDR388W, hits give low values 1 | locus YDR392W, strain spt3, hits give low values 0.927 | locus YDR502C, strain sam2, hits give low values 0.993 | locus YEL003W, strain gim4, hits give low values 0.988 | locus YEL037C, strain rad23, hits give low values 0.981 | locus YEL061C, strain CIN8 (second series), hits give low values 0.972 | locus YEL061C, strain CIN8, hits give low values 0.998 | locus YER002W, strain NOP16, hits give low values 0.997 | locus YER015W, strain faa2, hits give low values 0.973 | locus YER016W, strain bim1, hits give low values 0.991 | locus YER110C, hits give low values 0.989 | locus YER111C, strain swi4, hits give low values 0.988 | locus YER155C, strain BEM2 (second series), hits give low values 0.983 | locus YER155C, strain BEM2, hits give low values 0.942 | locus YER167W, strain BCK2, hits give low values 0.991 | locus YFR010W, strain ubp6, hits give low values 0.957 | locus YGL078C, strain dbp3, hits give low values 0.987 | locus YGL086W, strain mad1, hits give low values 0.978 | locus YGL167C, strain pmr1, hits give low values 0.976 | locus YGL173C, strain kem1, hits give low values 0.944 | locus YGL227W, strain vid30, hits give low values 0.974 | locus YGL240W, strain doc1, hits give low values 0.984 | locus YGL248W, strain PDE1, hits give low values 1 | locus YGL253W, strain hxk2, hits give low values 0.989 | locus YGR078C, strain PAC10, hits give low values 0.984 | locus YGR135W, strain pre9, hits give low values 0.984 | locus YGR229C, strain SMI1, hits give low values 0.964 | locus YGR252W, strain gcn5, hits give low values 0.978 | locus YHR013C, strain ard1, hits give low values 0.981 | locus YHR027C, strain rpn1, hits give low values 0.959 | locus YHR030C, strain SLT2, hits give low values 0.993 | locus YHR079C, strain IRE1 (second series), hits give low values 0.991 | locus YHR094C, strain hxt1, hits give low values 0.979 | locus YHR129C, strain ARP1, hits give low values 0.999 | locus YHR142W, strain chs7, hits give low values 0.936 | locus YHR200W, strain rpn10, hits give low values 0.983 | locus YIL066C, strain RNR3, hits give low values 0.995 | locus YIL073C, strain SPO22, hits give low values 0.941 | locus YIL125W, strain kgd1, hits give low values 1 | locus YIR030C, strain dcg1, hits give low values 0.998 | locus YJL092W, strain hpr5, hits give low values 0.979 | locus YJL095W, strain BCK1 (second series), hits give low values 0.983 | locus YJL095W, strain BCK1, hits give low values 1.02 | locus YJL115W, strain asf1, hits give low values 0.955 | locus YJL129C, strain trk1, hits give low values 1 | locus YJL134W, strain LCB3, hits give low values 0.989 | locus YJL154C, strain vps35, hits give low values 0.972 | locus YJL164C, strain tpk1, hits give low values 0.992 | locus YJL166W, strain qcr8, hits give low values 0.956 | locus YJL168C, strain set2, hits give low values 1 | locus YJL187C, strain SWE1 (second series), hits give low values 0.99 | locus YJL187C, strain SWE1, hits give low values 0.982 | locus YJR043C, strain POL32, hits give low values 0.994
